PubChem BioAssay
For some of these results: Results with a measured potency or affinity are listed apart. Activity calls are given as the source filed them. Unless noted, the rule behind the calls is not given here.

Legend:
[1] = antimalarial activity against Dd2 strain (AID 2302;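 active = growth inhibition above 50% at the single 2 µM test dose, taken to imply half-maximal potency below 2 µM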;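 note: 0% = DMSO untreated growth and 100% = chloroquine plus artemisinin killed control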); settings: P. falciparum Dd2 in RBCs, LDH growth readout, 72 h; at 2 µM; active compounds read high
[2] = human hepatoma cell viability loss – ATP luminescence, cytotoxicity control for P. falciparum antimalarial project, primary screen (AID 2303;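 active = inhibition above 50%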;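 note: 0% = DMSO wells and 100% = digitonin-killed cells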); settings: HepG2 viability, 24-48 h, at 10 µM, active compounds read high
[3] = target: L-lactate dehydrogenase (Plasmodium falciparum (isolate CDC / Honduras)) (UniProt Q27743); experiment: PfLDH activity inhibition – cell lysate, 3D7 strain, counter-screen for P. falciparum growth inhibition project (AID 2304);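 note: 0% = vehicle and 100% = reference inhibitor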; settings: P. falciparum 3D7 crude extract, LDH APAD/NBT absorbance; at 2 µM; active compounds read high
[4] = inhibition of 3D7 malaria parasite growth – strain 3D7 (AID 2306);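 note: 0% = DMSO wells and 100% = chloroquine plus artemisinin control wells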; settings: P. falciparum 3D7 erythrocytic growth, LDH absorbance, 72 h; at 2 µM; active compounds read high
[5] = target: Calcium-dependent protein kinase 1 (Plasmodium falciparum (isolate 3D7)) (UniProt P62344); experiment: PfCDPK1 kinase inhibitors, biochemical, TCAMS library (AID 1159585; cut-off not given, nearly all actives have IC50 up to about 0.98 µM;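 note: inhibitors leave more ATP so luminescence rises with inhibition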); settings: recombinant PfCDPK1, Kinase-Glo ATP depletion luminescence
[6] = target: Plasmodium falciparum protein kinase 6 (PK6, PF3D7_1337100) (UniProt Q8IDW1); experiment: PfPK6 kinase inhibitors, biochemical, TCAMS library (AID 1159586); settings: recombinant PfPK6, Kinase-Glo ATP depletion luminescence
[7] = target: Protein kinase 7 (PK7), Plasmodium falciparum 3D7 (PF3D7_0213400) (UniProt Q7YTF7); experiment: inhibition of Plasmodium PK7 catalytic activity – biochemical, TCAMS antimalarial set, Kinase-Glo luminescence (AID 1159587); settings: recombinant PfPK7, Kinase-Glo ATP depletion luminescence
[8] = target: Calcium-dependent protein kinase 4 (Plasmodium falciparum (isolate 3D7)) (UniProt Q8IBS5); experiment: PfCDPK4 kinase inhibitors, biochemical, TCAMS library (AID 1159588; cut-off not given, nearly all actives have IC50 up to about 0.91 µM); settings: recombinant PfCDPK4, Kinase-Glo ATP depletion luminescence
Calcium-dependent protein kinase 4 (Plasmodium falciparum (isolate 3D7)), sequence (Q8IBS5 whole entry, looked up): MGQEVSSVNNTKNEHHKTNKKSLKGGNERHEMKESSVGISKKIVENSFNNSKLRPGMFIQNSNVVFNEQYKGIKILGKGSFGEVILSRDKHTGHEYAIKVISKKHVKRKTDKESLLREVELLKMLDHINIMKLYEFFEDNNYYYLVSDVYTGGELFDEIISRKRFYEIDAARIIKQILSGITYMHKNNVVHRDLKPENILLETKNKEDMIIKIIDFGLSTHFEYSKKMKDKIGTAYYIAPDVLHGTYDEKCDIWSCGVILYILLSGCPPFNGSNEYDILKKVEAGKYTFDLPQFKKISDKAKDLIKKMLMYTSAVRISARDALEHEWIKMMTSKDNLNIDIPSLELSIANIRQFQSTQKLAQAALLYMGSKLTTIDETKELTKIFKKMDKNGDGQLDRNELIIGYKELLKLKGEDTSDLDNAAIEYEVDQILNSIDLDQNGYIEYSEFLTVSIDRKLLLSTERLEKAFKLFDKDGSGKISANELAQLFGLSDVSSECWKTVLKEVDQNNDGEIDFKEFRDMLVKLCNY

L-lactate dehydrogenase (Plasmodium falciparum (isolate CDC / Honduras)), sequence (Q27743 whole entry, looked up): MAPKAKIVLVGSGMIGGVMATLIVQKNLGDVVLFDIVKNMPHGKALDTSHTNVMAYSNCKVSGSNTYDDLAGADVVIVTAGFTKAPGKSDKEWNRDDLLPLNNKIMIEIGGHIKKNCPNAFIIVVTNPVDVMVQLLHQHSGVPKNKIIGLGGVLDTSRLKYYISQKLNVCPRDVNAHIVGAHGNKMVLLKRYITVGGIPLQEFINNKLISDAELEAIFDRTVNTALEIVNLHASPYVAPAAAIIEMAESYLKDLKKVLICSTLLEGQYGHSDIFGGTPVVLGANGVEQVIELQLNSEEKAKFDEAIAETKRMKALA
Plasmodium falciparum protein kinase 6 (PK6, PF3D7_1337100), sequence (Q8IDW1 1-305): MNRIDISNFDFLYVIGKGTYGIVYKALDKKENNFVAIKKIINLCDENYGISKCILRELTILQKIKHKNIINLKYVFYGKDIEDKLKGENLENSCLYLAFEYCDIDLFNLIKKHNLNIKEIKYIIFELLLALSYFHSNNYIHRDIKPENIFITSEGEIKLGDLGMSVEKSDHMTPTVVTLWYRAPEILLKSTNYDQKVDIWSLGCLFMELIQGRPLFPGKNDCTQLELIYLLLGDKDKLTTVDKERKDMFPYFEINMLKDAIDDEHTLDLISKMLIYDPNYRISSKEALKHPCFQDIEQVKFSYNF
Calcium-dependent protein kinase 1 (Plasmodium falciparum (isolate 3D7)), sequence (P62344 whole entry, looked up): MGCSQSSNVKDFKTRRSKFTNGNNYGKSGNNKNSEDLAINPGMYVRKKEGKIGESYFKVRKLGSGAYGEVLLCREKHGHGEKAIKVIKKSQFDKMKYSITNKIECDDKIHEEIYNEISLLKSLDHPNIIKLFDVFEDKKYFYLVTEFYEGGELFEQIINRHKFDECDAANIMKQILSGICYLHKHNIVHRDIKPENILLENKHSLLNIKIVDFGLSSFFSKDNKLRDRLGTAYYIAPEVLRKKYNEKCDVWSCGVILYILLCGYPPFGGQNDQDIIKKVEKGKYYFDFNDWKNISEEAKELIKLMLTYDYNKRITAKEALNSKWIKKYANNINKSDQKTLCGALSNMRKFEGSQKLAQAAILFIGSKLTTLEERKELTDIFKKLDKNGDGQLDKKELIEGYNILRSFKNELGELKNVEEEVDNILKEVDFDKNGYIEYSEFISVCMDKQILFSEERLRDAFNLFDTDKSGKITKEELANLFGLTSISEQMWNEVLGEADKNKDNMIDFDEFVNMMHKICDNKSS
Protein kinase 7 (PK7), Plasmodium falciparum 3D7 (PF3D7_0213400), sequence (Q7YTF7 1-343): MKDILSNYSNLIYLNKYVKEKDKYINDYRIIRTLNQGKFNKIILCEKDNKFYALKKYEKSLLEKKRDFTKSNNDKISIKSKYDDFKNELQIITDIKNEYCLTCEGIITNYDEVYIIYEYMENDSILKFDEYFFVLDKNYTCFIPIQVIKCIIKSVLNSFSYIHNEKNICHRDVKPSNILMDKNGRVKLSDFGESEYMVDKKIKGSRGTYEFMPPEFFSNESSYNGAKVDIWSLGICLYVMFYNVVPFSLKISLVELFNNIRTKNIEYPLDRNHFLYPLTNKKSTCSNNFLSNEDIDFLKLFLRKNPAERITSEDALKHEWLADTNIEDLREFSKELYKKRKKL

CNc1nc(NN=Cc2cc3c(cc2[N+](=O)[O-])OCO3)nc(Nc2cccc(C(F)(F)F)c2)n1
active: growth inhibition [1] 60% | growth inhibition [4] 101%
inactive: inhibition [2] -1% | inhibition [3] 2% | outcome [5] | outcome [6] | outcome [7] | outcome [8]

Cc1cccc2[nH]c(-c3cccc(-c4cccc(CN5CCN(c6ccc(C#N)cn6)CC5)c4)c3)nc12
active: growth inhibition [4] 94%
inactive: growth inhibition [1] 34% | inhibition [2] 11% | inhibition [3] -5% | outcome [5] | outcome [6] | outcome [7] | outcome [8]

CC1CN(c2ccc(NC(=O)c3cccs3)cc2)CCN1Cc1cccc(F)c1 (stereo not given)
active: growth inhibition [1] 96% | growth inhibition [4] 96%
inactive: inhibition [2] 5% | inhibition [3] 0% | outcome [5] | outcome [6] | outcome [7] | outcome [8]

O=C(NCC1CCN(C/C=C/c2ccccc2)CC1)Nc1ccc(Oc2ccccc2)cc1
inactive: growth inhibition [1] 11% | inhibition [2] 40% | inhibition [3] -3% | outcome [5] | outcome [6] | outcome [7] | outcome [8]
active: growth inhibition [4] 83%

Cn1nccc1C(=O)NCCNCc1cccc(-c2ccc(-c3nc4ccc(C(F)(F)F)cc4[nH]3)s2)c1
active: growth inhibition [1] 99% | growth inhibition [4] 100%
inactive: inhibition [2] 36% | inhibition [3] -6% | outcome [5] | outcome [6] | outcome [7] | outcome [8]

CCN(CCNc1nc(NCCc2cnc[nH]2)nc(N(CCC#N)Cc2ccccc2)n1)c1cccc(C)c1
active: growth inhibition [1] 92% | growth inhibition [4] 101%
inactive: inhibition [2] 13% | inhibition [3] -3% | outcome [5] | outcome [6] | outcome [7] | outcome [8]

Nc1ccc(-c2csc(Nc3ccncc3)n2)cc1
active: growth inhibition [1] 50% | growth inhibition [4] 95%
inactive: inhibition [2] 12% | inhibition [3] -3% | outcome [5] | outcome [6] | outcome [7] | outcome [8]

Cc1cccc2[nH]c(-c3ccc(-c4ccc(CN5CCC(N)C5)cc4)s3)nc12 (stereo not given)
active: growth inhibition [1] 98% | growth inhibition [4] 100%
inactive: inhibition [2] 21% | inhibition [3] -11% | outcome [5] | outcome [6] | outcome [7] | outcome [8]

COc1cccc(CN2CCCC(OC(c3ccccc3)c3ccccc3)C2)c1O (stereo not given)
active: growth inhibition [1] 73% | growth inhibition [4] 90%
inactive: inhibition [2] 19% | inhibition [3] 0% | outcome [5] | outcome [6] | outcome [7] | outcome [8]

Cc1nc2nc(N)nc(N)c2c(C)c1Cc1cccs1
inactive: growth inhibition [1] 2% | inhibition [3] -1% | outcome [5] | outcome [6] | outcome [7] | outcome [8]
active: inhibition [2] 66% | growth inhibition [4] 95%

C[C@H](Cc1ccc(OCCCCCCOc2ccc(C[C@@H](C)NC[C@H](O)c3cccc(Cl)c3)cc2)cc1)NC[C@H](O)c1cccc(Cl)c1
inactive: inhibition [3] 3% | outcome [5] | outcome [6] | outcome [7] | outcome [8]
active: growth inhibition [1] 99% | inhibition [2] 99% | growth inhibition [4] 99%

O=C(c1ccc(-c2ccc(-c3nc4ccc(F)cc4[nH]3)cc2)cc1)N1CCCCC1CN1CCC(O)C1 (stereo not given)
inactive: inhibition [2] 24% | inhibition [3] -1% | outcome [5] | outcome [6] | outcome [7] | outcome [8]
active: growth inhibition [1] 100% | growth inhibition [4] 90%

COc1ccc2c(c1C1CCN(CCCCNC(=O)c3ccc(-c4ccc(Cl)cn4)cc3)CC1)CCCC2
active: growth inhibition [4] 90%
inactive: growth inhibition [1] 49% | inhibition [2] 29% | inhibition [3] -2% | outcome [5] | outcome [6] | outcome [7] | outcome [8]

CC(C)CCCC(C)NC[C@@H](O)[C@H](Cc1ccccc1)NC(=O)c1cc(N2CCCC2=O)cc(N(c2ccccc2)S(C)(=O)=O)c1 (stereo not given in full)
inactive: inhibition [2] 17% | inhibition [3] -5% | outcome [5] | outcome [6] | outcome [7] | outcome [8]
active: growth inhibition [1] 97% | growth inhibition [4] 99%

CCOC(=O)NC1=NC(C)(C)N(OCCCOc2cc(Cl)c(Cl)cc2Cl)C(N)=N1
inactive: inhibition [3] -2% | outcome [5] | outcome [6] | outcome [7] | outcome [8]
active: growth inhibition [1] 94% | inhibition [2] 63% | growth inhibition [4] 97%

Cc1cc(N(C)C)nc(Nc2ccc(NC(=O)c3ccc(F)cc3)cc2)n1
active: growth inhibition [4] 100%
inactive: growth inhibition [1] 21% | inhibition [2] 8% | inhibition [3] -3% | outcome [5] | outcome [6] | outcome [7] | outcome [8]

CC(C)CNCc1cccc(-c2ccc(CNc3ccc4ncccc4c3)cc2)c1
inactive: growth inhibition [1] 32% | inhibition [2] 13% | inhibition [3] -3% | outcome [5] | outcome [6] | outcome [7] | outcome [8]
active: growth inhibition [4] 94%

COc1ccc2nccc([C@@H](O)CN3CCC(NC(=O)Cc4cc5ccccc5s4)CC3)c2c1
inactive: growth inhibition [1] 42% | inhibition [2] 16% | inhibition [3] 7% | outcome [5] | outcome [6] | outcome [7] | outcome [8]
active: growth inhibition [4] 92%

CC(C)[C@H](NC(=O)c1ccc(O)c(-c2ccc(Cl)c(Cl)c2)c1)C(=O)NCCN1CCOCC1
active: growth inhibition [4] 95%
inactive: growth inhibition [1] 44% | inhibition [2] -4% | inhibition [3] -1% | outcome [5] | outcome [6] | outcome [7] | outcome [8]

CCCCCCN1CCCN(Cc2ccc(C(=O)Nc3ccc(Cl)cc3)cc2)CC1
active: growth inhibition [1] 54% | inhibition [2] 50% | growth inhibition [4] 89%
inactive: inhibition [3] 3% | outcome [5] | outcome [6] | outcome [7] | outcome [8]
